According to PubChem BioAssay (EPA / NIEHS):
Calls of active or inactive are those of the source. How the source made its calls: active means hit-call score of the fitted dose curve at least 0.9, where 1 is the maximum; inactive means score below 0.9.

experiment: ATG_E_Box_CIS: Attagene CIS-FACTORIAL HepG2 Assay for human Enhancer Box (E-box) (AID 2282936); conditions: HepG2 E-box cis-reporter transcription, actives raise or lower the signal
Protocol: ATG_CIS is a cell-based, multiplexed-readout assay that uses HepG2, a human liver cell line, with measurements taken at 24 hours after chemical dosing in a 24-well plate.ATG_E_Box_CIS is one of 52 assay component(s) measured or calculated from the ATG_CIS assay. It is designed to make measurements of mRNA induction, a form of inducible reporter, as detected with fluorescence intensity signals by Reverse transcription polymerase chain reaction (RT-PCR) and Capillary electrophoresis technology.Data from the assay component ATG_E_Box_CIS was analyzed into 1 assay endpoint. This assay endpoint, ATG_E_Box_CIS, was analyzed with bidirectional fitting relative to DMSO as the negative control and baseline of activity. Using a type of inducible reporter, measures of mRNA for gain or loss-of-signal activity can be used to understand the reporter gene at the transcription factor-level as they relate to the gene USF1. Furthermore, this assay endpoint can be referred to as a primary readout, because this assay has produced multiple assay endpoints where this one serves a reporter gene function. To generalize the intended target to other relatable targets, this assay endpoint is annotated to the dna binding intended target family, where the subfamily is basic helix-loop-helix protein.
Human liver HepG2 cells are transiently transfected with multiple reporter transcription units (MRTUs) in 6-well plates using FuGene 6 reagent (Roche; 3 ml FuGene/1 mg DNA). The MRTU constructs are regulated by a cis-regulating element (promoter). […] A major difference between the CIS and TRANS system is that in CIS activities of endogenous TFs are measured, whereas the TRANS assay evaluates changes in activities of exogenous, chimeric NR-Gal4 proteins. […] At the end of 24 hour incubation, total RNA was isolated using TriZol reagent (Invitrogen). The isolated RNA is then reverse-transcribed using oligo(dT) primer and Mo-MLV reverse transcriptase (Invitrogen) with DNAse I (Ambion) treatment for 30 min. The one-tenth of the produced cDNA was amplified by PCR using Taq DNA polymerase (Invitrogen) and two reporter sequence-specific primers. The PCR products were fluorescently labeled by primer extension with 6-arboxyfluorescein (6-FAM) 5'-labeled reporter sequence-specific primer (2 min at 95 C, 20 s at 68 C and 10 min at 72 C) and these products were digested with 5U of HpaI (New England Biolabs) for 2h at 37 C. The fragments were purified using Qiaquick PCR columns (Qiagen), analyzed on an ABI 3130xL genetic analyzer (Applied Biosystems) with peak positions identified by using a set of X-rhodamine (ROX)-labeled MapMarker1000 molecular weight standards (BioVentures). The raw capillary electrophoresis data was processed using Attagraph software (Attagene).

outcome, inactive:
NCCCN1CCN(CCCN)CC1
FC(F)=C(F)OC(F)(F)C(F)(F)C(F)(F)F
CCCCOCCOC(=O)COc1nc(Cl)c(Cl)cc1Cl
CCCc1ccc(OC)cc1
CCCCCCCCCCOC(C)=O
C=C[C@](C)(O)CC[C@@H]1[C@@]2(C)CCCC(C)(C)[C@@H]2CC[C@@]1(C)O
CNC(=S)NN
CCCCCCOC(=O)C(C)CC (stereo not given)
Nc1ccc(Oc2ccc(N)c(N)c2)cc1
COCC(C)N (stereo not given)
NC(=O)OCC(COC(N)=O)c1ccccc1
O=C1CCCN1CCO
CC[C@H]1OC(=O)[C@H](C)[C@@H](O[C@H]2C[C@@](C)(OC)[C@@H](O)[C@H](C)O2)[C@H](C)[C@@H](O[C@@H]2O[C@H](C)C[C@H](N(C)C)[C@H]2O)[C@](C)(O)C[C@@H](C)C(=NOCOCCOC)[C@H](C)[C@@H](O)[C@]1(C)O
O=C(O)CCCC[C@@H]1SC[C@@H]2NC(=O)N[C@@H]21
CCN(CC)c1ccc(C(=O)c2ccccc2C(=O)O)c(O)c1
O=CN1CCCCC1
O=C1CCCCCCCCCCCCCCCO1
CC(C)=CCCC(C)C=O (stereo not given)
CC(C)CCCC(C)CC=O (stereo not given)
O=C(OCC1CCC2OC2C1)C1CCC2OC2C1 (stereo not given)
O=C(O)CC(C(=O)O)C(CC(=O)O)C(=O)O (stereo not given)
Nc1nc2ccccc2[nH]1
C[C@]12CCC(=O)C=C1CC[C@@H]1[C@@H]2C(=O)C[C@@]2(C)[C@H]1CC[C@]2(O)C(=O)CO
C1=Cc2ccccc2C1
COc1cc(C)ccc1C(C)C
CCCCCCC1(C)CCC(=O)O1 (stereo not given)
O=[N+]([O-])c1ccc(CO)cc1
O=S(=O)(Oc1ccc(Cl)cc1Cl)c1ccccc1
C[C@]12C=CC(=O)C=C1CC[C@@H]1[C@@H]2[C@@H](O)C[C@@]2(C)[C@H]1CC[C@]2(O)C(=O)CO
C=C1[C@H]2CC[C@@H]3[C@H]2C(C)(C)CCC[C@]13C
C[Si](C)(C)O[Si](O)(O)O
CC(C)(C)c1n[nH]c(=O)n(N)c1=O
CCCCC(CC)CCC(CC(C)C)OS(=O)(=O)O (stereo not given)
O=c1c2ccccc2oc2ccccc12
O=CC1CC1
CCO[Si](C)(OCC)OCC

AC50, active:
CCCCCCCCCCCCCCCC[N+](C)(C)CC 13.5 µM
c1ccc(-c2ccccn2)nc1 61.2 µM
C=CC(=O)OCCOC(=O)C=C 27.3 µM
O=C1c2cccc(O)c2C(=O)c2c(O)cc(CO)cc21 2.41 µM
